Data reported in paper PMC5540273 (PLoS ONE, 2017).

Columns and labels:
Details in all cases: concentration: 1 μM,replicates: in singlicate; n = 1
MEK5 = system: T1, MEK5
T1 construct: gene MAP2K5

MEK6 = system: T2, MEK6
T2 construct: gene MAP2K6

MELK = system: MELK
MERTK = system: MERTK
MET = system: MET
MINK = system: T3, MINK
T3 construct: gene MINK1

MKK7 = system: MKK7
MKNK1 = system: MKNK1
MKNK2 = system: MKNK2
MLCK = system: T4, MLCK
T4 construct: gene MYLK3

MLK1 = system: T5, MLK1
T5 construct: gene MAP3K9

MLK2 = system: MLK2
MLK3 = system: MLK3
MRCKA = system: MRCKA
MRCKB = system: T6, MRCKB
T6 construct: gene CDC42BPB

MST1R = system: MST1R
MST1 = system: T7, MST1
T7 construct: gene STK4

MST2 = system: T8, MST2
T8 construct: gene STK3

MST3 = system: T9, MST3
T9 construct: gene STK24

MST4 = system: MST4
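Note: KINOMEscan kinase panel screen.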

## CCn1c(-c2nonc2N)nc2cncc(Br)c21 [SB-738004]
MEK5
  %Inh: 74%
MEK6
  %Inh: 10%
MELK
  %Inh: 35%
MERTK
  %Inh: 0%
MET
  %Inh: 0%
MINK
  %Inh: 29%
MKK7
  %Inh: 22%
MKNK1
  %Inh: 10%
MKNK2
  %Inh: 81%
MLCK
  %Inh: 28%
MLK1
  %Inh: 0%
MLK2
  %Inh: 0%
MLK3
  %Inh: 12%
MRCKA
  %Inh: 11%
MRCKB
  %Inh: 0%
MST1R
  %Inh: 19%
MST1
  %Inh: 0%
MST2
  %Inh: 6%
MST3
  %Inh: 19%
MST4
  %Inh: 0%

## Cc1ccc(C(=O)Nc2ccc(Oc3ccc4nc(NC(=O)C5CC5)cn4c3)c(F)c2)c(=O)n1-c1ccccc1
MEK5
  %Inh: 98.9%
MEK6
  %Inh: 0%
MELK
  %Inh: 37%
MERTK
  %Inh: 99.2%
MINK
  %Inh: 0%
MKK7
  %Inh: 0%
MKNK1
  %Inh: 88%
MKNK2
  %Inh: 94.2%
MLCK
  %Inh: 0%
MLK1
  %Inh: 80%
MLK2
  %Inh: 92.4%
MLK3
  %Inh: 13%
MRCKA
  %Inh: 0%
MRCKB
  %Inh: 0%
MST1R
  %Inh: 100%
MST1
  %Inh: 47%
MST2
  %Inh: 100%
MST3
  %Inh: 5%
MST4
  %Inh: 0%

## CCOC(=O)N1CCC(n2cnc(-c3ccc(F)cc3)c2-c2ccnc(N)n2)CC1 [SB-219952]
MEK5
  %Inh: 29%
MEK6
  %Inh: 1%
MELK
  %Inh: 0%
MERTK
  %Inh: 21%
MET
  %Inh: 16%
MINK
  %Inh: 54%
MKK7
  %Inh: 11%
MKNK1
  %Inh: 19%
MKNK2
  %Inh: 49%
MLCK
  %Inh: 0%
MLK1
  %Inh: 4%
MLK2
  %Inh: 0%
MLK3
  %Inh: 27%
MRCKA
  %Inh: 20%
MRCKB
  %Inh: 3%
MST1R
  %Inh: 0%
MST1
  %Inh: 20%
MST2
  %Inh: 0%
MST3
  %Inh: 44%
MST4
  %Inh: 0%

## CN(c1ccc2c(c1)nc(NCc1ccc(F)cc1)n2C)c1ccnc(Nc2ccc(CS(C)(=O)=O)cc2)n1.Cl [GW813244]
MEK5
  %Inh: 97.9%
MEK6
  %Inh: 11%
MELK
  %Inh: 13%
MERTK
  %Inh: 77%
MET
  %Inh: 45%
MINK
  %Inh: 9%
MKK7
  %Inh: 4%
MKNK1
  %Inh: 0%
MKNK2
  %Inh: 0%
MLCK
  %Inh: 0%
MLK1
  %Inh: 24%
MLK2
  %Inh: 44%
MLK3
  %Inh: 0%
MRCKA
  %Inh: 6%
MRCKB
  %Inh: 0%
MST1R
  %Inh: 0%
MST1
  %Inh: 16%
MST2
  %Inh: 0%
MST3
  %Inh: 1%
MST4
  %Inh: 3%

## Cn1cc(-c2cccc3c(N)c(C(N)=O)nnc23)cn1
MEK5
  %Inh: 41%
MEK6
  %Inh: 0%
MELK
  %Inh: 16%
MERTK
  %Inh: 0%
MET
  %Inh: 3%
MINK
  %Inh: 29%
MKK7
  %Inh: 13%
MKNK1
  %Inh: 5%
MKNK2
  %Inh: 29%
MLCK
  %Inh: 0%
MLK1
  %Inh: 8%
MLK2
  %Inh: 2%
MLK3
  %Inh: 2%
MRCKA
  %Inh: 20%
MRCKB
  %Inh: 3%
MST1R
  %Inh: 24%
MST1
  %Inh: 23%
MST2
  %Inh: 2%
MST3
  %Inh: 51%
MST4
  %Inh: 40%
